A short description of experiment [1]: APR_HepG2_CellCycleArrest_1hr: Apredica 1-hour HepG2 Assay for Cell Cycle Arrest (AID 2282666). The settings on record: high-content imaging, actives raise or lower the signal. Summed up: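 HepG2 cells exposed for 1 h to 0.39–200 uM compound (0.5% DMSO). Fixed, Hoechst-stained nuclei imaged by ArrayScan; DNA content quantified by Cell Cycle analysis; bidirectional fit against DMSO.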

A short description of experiment [2]: APR_HepG2_CellLoss_1hr: Apredica 1-hour HepG2 Assay for Cell Loss (AID 2282668).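 Note: curves fitted both ways against DMSO so gain or loss of cells counts.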 The settings on record: high-content imaging. Summed up:
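HepG2 cells were treated for 1 h with compound at 0.39–200 uM, in duplicate, in 0.5% DMSO. After formaldehyde fixation, Hoechst 33342-stained nuclei were imaged on an ArrayScan to count cells. Data were fitted bidirectionally versus DMSO.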

The nature of experiment [3]: APR_HepG2_MicrotubuleCSK_1hr: Apredica 1-hour HepG2 Assay for Microtubule CSK Stabilty (AID 2282669). The following applies: HepG2 microtubule cytoskeleton imaging, actives raise or lower the signal. Summed up:
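HepG2 cells exposed 1 h to 0.39–200 uM compound (0.5% DMSO, duplicates), then formaldehyde-fixed, permeabilized and immunostained for alpha-tubulin with Hoechst nuclei. Imaged by ArrayScan high-content analysis; bidirectional fit versus DMSO.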

The nature of experiment [4]: APR_HepG2_NuclearSize_1hr: Apredica 1-hour HepG2 Assay for Nuclear Size (AID 2282670). The following applies: high-content imaging, actives raise or lower the signal. Summed up:
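HepG2 cells dosed 1 hr with 0.39–200 uM compound (0.5% DMSO), formaldehyde-fixed, Hoechst 33342-stained and imaged at 20x; nuclear diameter from nuclear stain, fitted bidirectionally against DMSO.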

Experiment [5] in a line: APR_HepG2_MitoticArrest_1hr: Apredica 1-hour HepG2 Assay for Mitotic Arrest (AID 2282672). The following applies: high-content imaging, actives raise or lower the signal. Summed up: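 HepG2 cells exposed 1 hr to compounds at 0.39–200 uM (0.5% v/v DMSO final), then fixed in 3.7% formaldehyde and immunostained for phospho-histone H3 with Hoechst 33342. Mitotic arrest scored by automated fluorescence imaging, fitted bidirectionally versus DMSO.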

Experiment [6] can be described thus: APR_HepG2_P-H2AX_1hr: Apredica 1-hour HepG2 Assay for H2AX Phosphorylation (AID 2282673). The settings on record: high-content imaging, actives raise or lower the signal. The essentials:
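HepG2 dosed 1 hr at 0.39-200 uM (0.5% DMSO final), duplicate. Fixed in 3.7% formaldehyde, Triton permeabilized, immunostained for phospho-histone H2A.x (1:200) with Hoechst 33342; ArrayScan 20x imaging, bidirectional fit vs DMSO.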

The nature of experiment [7]: APR_HepG2_MitoMass_1hr: Apredica 1-hour HepG2 Assay for Mitochondrial Mass (AID 2282674). The settings on record: high-content imaging, actives raise or lower the signal. The essentials: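 HepG2 cells dosed 1 hr with 0.39-200 uM compound (0.5% DMSO), duplicate wells. Mitochondria stained with 250 nM MitoTracker Red CMXRos for 30 min before formaldehyde fixation, imaged at 20x by ArrayScan; bidirectional fit versus DMSO.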

The nature of experiment [8]: APR_HepG2_MitoMembPot_1hr: Apredica 1-hour HepG2 Assay for Mitochondrial Membrane Potential (AID 2282675). The following applies: imaging, actives raise or lower the signal. The essentials: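 HepG2 cells dosed 1 hour with 0.39–200 uM compound in duplicate, 0.5% DMSO final. MitoTracker Red CMXRos (250 nM, 30 min) loaded before formaldehyde fixation; fluorescence quantified by high-content imaging, bidirectional fitting versus DMSO.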

Experiment [9] can be described thus: APR_HepG2_CellCycleArrest_24hr: Apredica 24-hour HepG2 Assay for Cell Cycle Arrest (AID 2282905).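 Note: cell cycle arrest scored as ratio of 2N to 4N nuclear DNA content.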 The settings on record: imaging, actives raise or lower the signal. Summed up:
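HepG2 cells were exposed to compounds at 0.39–200 uM (ten concentrations, duplicate) in 0.5% v/v DMSO for 24 hr. After formaldehyde fixation and Triton permeabilization, Hoechst 33342-stained nuclei were imaged at 20x; DNA content was quantified, with bidirectional fitting against DMSO.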

Experiment [10] can be described thus: APR_HepG2_StressKinase_1hr: Apredica 1-hour HepG2 Assay for Stress Kinase (AID 2282906). The settings on record: HepG2 stress kinase (phospho-c-Jun) imaging, actives raise or lower the signal. Summed up: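 HepG2 cells dosed 0.39-200 uM (0.5% DMSO) for 1 h, then formaldehyde-fixed. Stress kinase read by phospho-c-Jun immunofluorescence using high-content imaging; bidirectional fit vs DMSO.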

Experiment [11] is described as follows: APR_HepG2_CellLoss_24hr: Apredica 24-hour HepG2 Assay for Cell Loss (AID 2282908). The settings on record: high-content imaging. Summed up:
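Compounds were tested at 0.39–200 uM in duplicate with 0.5% v/v DMSO final. Cells were then fixed in 3.7% formaldehyde, Hoechst 33342 nuclei were imaged at 20x by HCS, and cell number was fitted bidirectionally against DMSO.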

The nature of experiment [12]: APR_HepG2_MitoMembPot_24hr: Apredica 24-hour HepG2 Assay for Mitochondrial Membrane Potential (AID 2282911). The settings on record: imaging, actives raise or lower the signal. Summed up:
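Human hepatoma HepG2 cultures received ten compound concentrations up to 200 uM for 24 hr. Membrane-potential dye signal, captured by automated fluorescence microscopy, was scored for gain or loss against DMSO controls.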

Experiment [13] can be described thus: APR_HepG2_MitoMass_24hr: Apredica 24-hour HepG2 Assay for Mitochondrial Mass (AID 2282912). The settings on record: high-content imaging, actives raise or lower the signal. The essentials: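 Human HepG2 liver cells were exposed for 24 hr to compounds at 0.39–200 uM (duplicates, 0.5% v/v DMSO final). They were stained live with 250 nM MitoTracker Red CMXRos for 30 min, fixed in 3.7% formaldehyde, and imaged by HCS fluorescence; signals were fitted bidirectionally against DMSO.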

Experiment [14] is described as follows: APR_HepG2_CellCycleArrest_72hr: Apredica 72-hour HepG2 Assay for Cell Cycle Arrest (AID 2282914). The settings on record: high-content imaging, actives raise or lower the signal. The essentials: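 Cell cycle arrest in HepG2 was scored from nuclear DNA content after 72 hr compound treatment (0.39–200 uM). Activity, either gain or loss, was fitted against the DMSO baseline.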

Experiment [15] is described as follows: APR_HepG2_CellLoss_72hr: Apredica 72-hour HepG2 Assay for Cell Loss (AID 2282915). The following applies: high-content imaging. The essentials:
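Cell number comes from Hoechst 33342-labelled nuclei, imaged at 20x after 3.7% formaldehyde fixation. Dosing was 0.39–200 uM, ten concentrations in duplicate, 0.5% DMSO final, for 72 h. Bidirectional fit relative to DMSO baseline.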

The nature of experiment [16]: ACEA_ER_80hr: ACEA Biosciences xCELLigence Real-Time Cell Analysis on Estrogen Receptor Agonism for Proliferation (AID 2282667; active = hit-call score of the fitted dose curve at least 0.9, where 1 is the maximum). The settings on record: T47D proliferation, impedance (xCELLigence), 80 h. The essentials: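 Cell-growth kinetics were measured by impedance in T47D cells treated continuously with compound (top 100 uM final, 1:4 steps, 8 points). Activity at 80 h was scored as signal gain over the DMSO baseline.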

The nature of experiment [17]: APR_HepG2_NuclearSize_24hr: Apredica 24-hour HepG2 Assay for Nuclear Size (AID 2282907). The settings on record: high-content imaging, actives raise or lower the signal. Summed up:
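HepG2 human liver cells were exposed for 24 hr to compounds at 0.39–200 uM (ten concentrations, duplicate) in 0.5% v/v DMSO. They were then formaldehyde-fixed, Triton-permeabilized and Hoechst 33342-stained, and nuclear diameter was imaged at 20x. Bidirectional fits were made against DMSO.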

The nature of experiment [18]: APR_HepG2_MitoticArrest_24hr: Apredica 24-hour HepG2 Assay for Mitotic Arrest (AID 2282910). The following applies: high-content imaging, actives raise or lower the signal. The essentials:
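Compounds are dosed onto HepG2 cells across ten concentrations up to 200 uM for 24 hr. Cells are then fixed in 3.7% formaldehyde, permeabilised, and labelled for phospho-histone H3 and nuclei; images are scored by cell cycle analysis and fitted bidirectionally relative to DMSO.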

Experiment [19] is described as follows: APR_HepG2_p53Act_24hr: Apredica 24-hour HepG2 Assay for p53 Activation (AID 2282913).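 Note: p53 protein immunofluorescence averaged per cell in HepG2 with Hoechst nuclei.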 The settings on record: high-content imaging, actives raise or lower the signal. Summed up: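 Automated fluorescence imaging quantifies p53 immunostaining in HepG2 cells after a 24 hr exposure (0.39–200 uM, duplicate, 0.5% DMSO). Nuclei are located by Hoechst 33342 staining.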

Experiment [20] in a line: APR_HepG2_MicrotubuleCSK_24hr: Apredica 24-hour HepG2 Assay for Microtubule CSK Stabilty (AID 2282909). The following applies: HepG2 microtubule cytoskeleton imaging, actives raise or lower the signal. Summed up:
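HepG2 cells exposed 24 h to compounds at 0.39–200 uM (duplicate, 0.5% v/v DMSO final), then fixed, permeabilized and immunostained for alpha-tubulin with Hoechst 33342. Cytoskeleton imaged at 20x; bidirectional fit versus DMSO baseline.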

We go through eight compounds from PubChem BioAssay (EPA / NIEHS).

What is called AC50 is the concentration giving half of the maximal activity seen.

Results filed as inconclusive are left out. Activity calls are given as the source filed them. Rule for the calls, unless noted: active = hit-call score of the fitted dose curve at least 0.9, where 1 is the maximum; inactive = score below 0.9.

Regarding `Cc1ccccc1CO[C@@H]1C[C@@]2(C(C)C)CC[C@]1(C)O2`, the compound was classed as inactive in experiment [1], in experiment [2], in experiment [3], in experiment [4], in [5] and in [6]. The compound was classed as inactive in experiment [7], in [8], in experiment [10], in [11], in experiment [12] and in [13]. In addition, the compound was classed as inactive in experiment [14] and in experiment [15]. In [9], the AC50 was 79.8 µM (active).

As to `COc1ccc(O)c(C(C)(C)C)c1`, the half-maximal activity concentration (AC50) in experiment [16] is 1.95 µM (active). In addition, the outcome in experiment [9], in experiment [17], in experiment [11], in experiment [18], in experiment [12] and in [13] was inactive. Further, the result in experiment [19], in experiment [14] and in [15] was inactive.

With `Cc1cccc([N+](=O)[O-])c1`, the compound was called inactive in experiment [16], in experiment [9], in [17], in experiment [11], in [12] and in [13]. Further, the compound was called inactive in experiment [19], in experiment [14] and in [15].

On to `Cc1cc(-c2ccc(N)c(C)c2)ccc1N`, for which the compound was classed as inactive in experiment [9], in experiment [11], in experiment [12], in experiment [13], in experiment [19] and in experiment [15]. Moreover, the AC50 in experiment [14] is 66.7 µM (active).

As to `CCCN(CCC)N=O`, the outcome in experiment [9], in experiment [11], in [20], in [12], in experiment [13] and in experiment [19] was inactive. Besides, the outcome in experiment [14] and in [15] was inactive.

In the case of `CC(C)C(=O)OCC(C)(C)C(OC(=O)C(C)C)C(C)C` (centres undefined), the call in experiment [9], in experiment [11], in experiment [20], in experiment [18], in experiment [12] and in [13] was inactive. The compound was called inactive in [19], in experiment [14] and in [15].

For `Cc1ccccc1[N+](=O)[O-]`, the call in experiment [9], in [11], in experiment [12], in [13], in experiment [19] and in experiment [14] was inactive. For the same compound, in experiment [15], the call was inactive.

Turning to `C[C@]12CCC(=O)C=C1CC[C@@H]1[C@@H]2CC[C@@]2(C)[C@H]1CC[C@]2(C)O`, the compound was classed as inactive in experiment [9], in experiment [17], in [11], in experiment [18], in experiment [12] and in experiment [13]. The compound was called inactive in [19], in [14] and in [15].
